In the library only some 4.2% were active in any assay of this set; here they are far more common.
Wnt bcat act = Wnt/beta-catenin pathway activation; Wnt/beta-catenin reporter cell assay, activator, plate reader; activation, % at 9.35 µM; 300,000 compounds, 1.2% hits; AID 743398; in the data active = activation above about 30%, passing the limit was not always enough; inconclusive = no clear call, values can overlap the other calls
esBAF inh = SWI/SNF esBAF complex inhibition. mouse ES cells, Bmi1-luciferase knock-in reporter, 24 h; 100% = twice the neutral-well signal. reporter increase, % at 12.5 µM. 350,000 compounds, 2% hits. AID 602393; in the data active = activation above about 40%; inconclusive = no clear call, values can overlap the other calls;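 note: a rise in the Bmi1 reporter signal indicates esBAF inhibition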
AHR activator = activates the human aryl hydrocarbon receptor. P35869. AHR-responsive luciferase reporter cells, luminescence. activation, % at 5 µM. 320,000 compounds, 2.5% hits; in the data active = activation above about 47%
Target sequence (P35869 whole entry, looked up): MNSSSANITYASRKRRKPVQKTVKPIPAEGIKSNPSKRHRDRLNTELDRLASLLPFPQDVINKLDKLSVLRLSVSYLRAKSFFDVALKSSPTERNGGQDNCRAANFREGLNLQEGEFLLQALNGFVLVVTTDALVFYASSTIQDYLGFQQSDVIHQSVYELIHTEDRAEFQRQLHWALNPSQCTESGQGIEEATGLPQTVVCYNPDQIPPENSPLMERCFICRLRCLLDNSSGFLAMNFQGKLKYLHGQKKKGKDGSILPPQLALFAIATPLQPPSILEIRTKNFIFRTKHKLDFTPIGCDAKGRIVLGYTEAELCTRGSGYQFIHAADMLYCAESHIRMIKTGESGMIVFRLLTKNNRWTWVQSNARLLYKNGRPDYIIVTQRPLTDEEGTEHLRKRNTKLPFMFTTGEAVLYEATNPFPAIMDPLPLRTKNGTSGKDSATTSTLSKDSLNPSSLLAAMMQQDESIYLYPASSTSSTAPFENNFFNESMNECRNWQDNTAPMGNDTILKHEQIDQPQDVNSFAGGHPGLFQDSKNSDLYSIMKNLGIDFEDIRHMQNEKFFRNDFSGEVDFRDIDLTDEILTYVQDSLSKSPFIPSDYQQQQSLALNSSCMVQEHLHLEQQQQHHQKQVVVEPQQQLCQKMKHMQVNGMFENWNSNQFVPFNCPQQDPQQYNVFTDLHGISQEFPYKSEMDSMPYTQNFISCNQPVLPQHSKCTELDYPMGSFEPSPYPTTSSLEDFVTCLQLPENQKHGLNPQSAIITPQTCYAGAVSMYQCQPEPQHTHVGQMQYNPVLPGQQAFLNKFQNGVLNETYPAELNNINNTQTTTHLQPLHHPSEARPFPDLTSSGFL
GAA850 FXN act = frataxin GAA850 promoter activation; HEK293 lucGAA850 FXN promoter luciferase reporter, 24 h; percent of 10 µM SAHA response; activation, % at 6 µM; 360,000 compounds, 0.56% hits; AID 540364;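 active = activation above the average of all compounds screened plus 3 SD, cutoff fixed separately per campaign, cut at about 7.5% in these data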
MITF act = increases MITF-driven TRPM1 promoter luciferase signal | activation, % at 12.5 µM | SK-MEL-5 TRPM1-promoter luciferase, 24 h; % of positive control, neutral wells = 0 | 300,000 compounds, 0.75% hits;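 active = mean activation of at least 80% with every replicate also reaching 80%; inconclusive = mean reaches 80% but some replicate falls short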
GAA30 FXN cntr = GAA30 FXN promoter activation counter-screen; 1,900 compounds, 66% hits; shares compounds with GAA850 FXN act; activation, % at 6 µM; HEK293 lucGAA30 FXN promoter luciferase, 24 h; DMSO = 0%, 5 µM ipriflavone = 100%; AID 588350;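 active = mean activation above the mean of solvent-only control wells plus 3 SD, cut at about 22% in these data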;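 note: counterscreen of GAA850 promoter hits where activity marks nonselective or luminescence artifacts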
GAA850 confirm = GAA850 FXN promoter activation confirmation; shares compounds with GAA850 FXN act; AID 588351; activation, % at 6 µM; HEK293 lucGAA850 FXN promoter luciferase reporter, 24 h; 100% = activation by SAHA; 1,900 compounds, 86% hits;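 active = mean activation above a set limit taken from the primary screen, cut at about 8% in these data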
Each line names hits and unclear results; the compound was inactive in the other large screens (follow-up assays come after a bar, where shown).

CCC(=O)Nc1cc(Cl)ccc1C(=O)O	none
N#Cc1ccc(S(=O)(=O)N2CCCCC2c2cc(C(=O)Nc3cccc4c3CCCC4)no2)cc1 (stereo unspecified)	GAA850 FXN act 7.9 (no result: AHR activator, MITF act) | GAA30 FXN cntr 27 | GAA850 confirm 12
O=c1[nH]c2ccccc2c2cn(-c3ccccc3)nc12	AHR activator 64, GAA850 FXN act 8.8 (no result: esBAF inh) | GAA30 FXN cntr 112 | GAA850 confirm 46
Cc1ccc(Cn2c(/C=C/c3ccco3)nc3ccccc32)cc1	GAA850 FXN act 8.0 (no result: Wnt bcat act, esBAF inh) | GAA30 FXN cntr 108.8 | GAA850 confirm 43.8
Fc1ccc(-c2csc3ncnc(Nc4ccc(N5CCOCC5)cc4)c23)cc1	GAA850 FXN act 12 (no result: Wnt bcat act) | GAA30 FXN cntr inactive | GAA850 confirm 11
CCCCNC(=O)C1(C)CCCCN1C(=O)c1sccc1C (stereo unspecified)	none (no result: AHR activator, MITF act)
COc1ccc(NC(=O)N(C)C[C@@H]2Oc3ccc(NC(=O)Cc4ccccc4)cc3CC(=O)N([C@H](C)CO)C[C@@H]2C)cc1	none (no result: Wnt bcat act, AHR activator, GAA850 FXN act, MITF act)
CCC(=O)N(C)C[C@@H]1Oc2cc(C#Cc3ccccc3)ccc2S(=O)(=O)N([C@@H](C)CO)C[C@@H]1C	none (no result: Wnt bcat act, AHR activator, GAA850 FXN act, MITF act)
C[C@H](CO)N1C[C@H](C)[C@H](CN(C)C(=O)Nc2ccc(F)cc2)OCCCC[C@H](C)Oc2ccc(NS(C)(=O)=O)cc2C1=O	none (no result: Wnt bcat act, AHR activator, GAA850 FXN act, MITF act)
CN1CCN(C(=O)c2ccccc2NC(=O)c2sc3ccccc3c2Cl)CC1	none (no result: MITF act)
O=C(N/N=C/c1ccc(O)c([N+](=O)[O-])c1)C1CC1(c1ccccc1)c1ccccc1 (stereo unspecified)	GAA850 FXN act 10 (no result: esBAF inh) | GAA30 FXN cntr 32 | GAA850 confirm 19
COC(=O)c1ccc(COC(=O)c2[nH]c(C)c(C(C)=O)c2C)o1	none (no result: MITF act)
Cc1ccc(C2CC(c3ccco3)n3ncnc3N2)cc1 (stereo unspecified)	GAA850 FXN act 11 | GAA30 FXN cntr inactive | GAA850 confirm inactive
CCC(=O)N1[C@H](CN(C(C)C)S(C)(=O)=O)[C@H](c2ccccc2)[C@@H]1CO	none (no result: Wnt bcat act, AHR activator, GAA850 FXN act, MITF act)
C[C@H](O)C#Cc1cnc2c(c1)C(=O)N([C@@H](C)CO)C[C@H](C)[C@@H](CN(C)C(=O)Cc1ccccn1)O2	none (no result: Wnt bcat act, AHR activator, GAA850 FXN act, MITF act)
Cc1cc(Br)c2c(c1)/C(=C/C(=O)c1cccs1)C(=O)N2	GAA850 FXN act 9.7 (no result: esBAF inh) | GAA30 FXN cntr inactive | GAA850 confirm 22
O=C(Cc1cccs1)NCCc1ccc(F)cc1	none
Cc1ccccc1Oc1ncnc2oc(-c3ccccc3)cc12	none
COc1ccccc1CC1(C)C(=O)Nc2ccc(S(=O)(=O)NC3CCCCC3)cc21 (stereo unspecified)	GAA850 FXN act 9.1 (no result: AHR activator, MITF act) | GAA30 FXN cntr inactive | GAA850 confirm inactive
O=C(/C=C/c1ccccc1)Nc1cccc(C(=O)N2CCCC2)c1	none (no result: AHR activator)
CC(C)c1ccc(NC(=O)c2cccc(Br)c2)cc1	Wnt bcat act 56, GAA850 FXN act 8.2 (no result: esBAF inh) | GAA30 FXN cntr 110 | GAA850 confirm 49
C[C@@]12C(=O)N(CC3CCCO3)CC(=O)N1[C@H]1c3ccccc3OC[C@@H]1[C@@H]2c1ccccc1 (stereo partly specified)	GAA850 FXN act 12 | GAA30 FXN cntr inactive | GAA850 confirm 14
O=C(Cn1nc(-c2ccc(N3CCOCC3)c([N+](=O)[O-])c2)c2ccccc2c1=O)N1CCCCC1	GAA850 FXN act 8.3 (no result: MITF act) | GAA30 FXN cntr 38.1 | GAA850 confirm 14.2
CCOC(=O)C1=C(C)NC2=C(C(=O)CCC2)C1c1cn(Cc2ccc(Cl)cc2Cl)nc1-c1ccccc1 (stereo unspecified)	GAA850 FXN act 13 | GAA30 FXN cntr 22 | GAA850 confirm 7.8
CS(=O)(=O)c1nc(-c2ccc(F)cc2)cc(C(F)(F)F)n1	Wnt bcat act inconclusive, GAA850 FXN act 39.3 (no result: esBAF inh, AHR activator) | GAA30 FXN cntr 23.5 | GAA850 confirm 70.9
COc1cc(/C=N/O)ccc1OCc1ccccc1Cl	GAA850 FXN act 12.5, MITF act 96.0 | GAA30 FXN cntr 121.6 | GAA850 confirm 38.3
O=[N+]([O-])c1cccc(N/N=C/c2cccc(O)c2O)c1	GAA850 FXN act 8.7 (no result: esBAF inh) | GAA30 FXN cntr 67.3 | GAA850 confirm 29.6
C[C@H]1CN([C@@H](C)CO)C(=O)c2cccc(NC(=O)c3nc4ccccc4s3)c2O[C@@H]1CN(C)C(=O)Nc1ccccc1	none (no result: Wnt bcat act, AHR activator, GAA850 FXN act, MITF act)
Nc1nc2c(s1)CCc1ccccc1-2	none
CC(=O)Nc1cccc(NC(=O)CSc2ncc(C(=O)Nc3ccccc3)c(=O)n2C)c1	GAA850 FXN act 9.7 | GAA30 FXN cntr inactive | GAA850 confirm 15
CC(=O)c1ccc(NC(=O)CSc2nccn2C)cc1	none (no result: esBAF inh, MITF act)
O=C1c2cc([N+](=O)[O-])cc3cc([N+](=O)[O-])cc(c23)C(=O)N1c1ccccn1	GAA850 FXN act 8.2 (no result: esBAF inh) | GAA30 FXN cntr inactive | GAA850 confirm 17.3
C[C@@H]1CN([C@H](C)CO)C(=O)c2cc(NC(=O)Nc3ccccc3)ccc2O[C@H]1CN(C)S(C)(=O)=O	none (no result: Wnt bcat act, AHR activator, GAA850 FXN act, MITF act)
Cc1cc(C(=O)CSc2nnnn2-c2ccccc2)c(C)n1-c1ccc2c(c1)OCO2	none (no result: esBAF inh)
CC(=O)N[C@@H]1CC[C@@H](CC(=O)NCC2CCCCC2)O[C@H]1CO	none (no result: Wnt bcat act, AHR activator, GAA850 FXN act, MITF act)
CCOC(=O)c1c(C)[nH]c(C(=O)OCCOc2ccccc2C)c1C	Wnt bcat act inconclusive, GAA850 FXN act 9.5 (no result: AHR activator) | GAA30 FXN cntr 98 | GAA850 confirm 26
CN(C)S(=O)(=O)Oc1ccc(C(=O)Nc2ccc([N+](=O)[O-])cc2)cc1	none
CN(C)c1ccc(C(=O)/C=C/c2cccnc2)cc1	esBAF inh 63, GAA850 FXN act 8.8 | GAA30 FXN cntr 119 | GAA850 confirm 37
COCCNC(=O)c1ccc2c(c1)nc(C)n2-c1cccc(Cl)c1	none
O=C(/C=C/c1ccccc1)/C=C/c1ccccc1	GAA850 FXN act 7.9 | GAA30 FXN cntr 31.5 | GAA850 confirm 29.6
Cc1ccc(O)c(NC(=O)CCC2CCCCC2)c1	GAA850 FXN act 8.3, MITF act 84 (no result: Wnt bcat act, esBAF inh) | GAA30 FXN cntr 91 | GAA850 confirm 35
COc1ccc(-c2ccc(=O)n(Cc3c(F)cccc3Cl)n2)cc1	GAA850 FXN act 8.0 | GAA30 FXN cntr 43.4 | GAA850 confirm 21.8
O=C(COC(=O)c1ccc2ncsc2c1)Nc1cccc(Cl)c1	none
O=C(Oc1c(-c2ccccc2)oc2ccccc2c1=O)c1ccccc1	GAA850 FXN act 13 (no result: Wnt bcat act) | GAA30 FXN cntr 45 | GAA850 confirm 19
Cc1cc(O)c(-c2cc(O)c(C)cc2O)cc1O	AHR activator 52, GAA850 FXN act 11 (no result: MITF act) | GAA30 FXN cntr inactive | GAA850 confirm 29
COCC(=O)N(C)C[C@H]1Oc2ncc(C#Cc3ccc(OC)cc3)cc2C(=O)N([C@H](C)CO)C[C@@H]1C	none (no result: Wnt bcat act, AHR activator, GAA850 FXN act, MITF act)
Cc1ccc(S(=O)(=O)N(C)C[C@@H]2Oc3ccc(NC(=O)Cn4cnnn4)cc3CC(=O)N([C@@H](C)CO)C[C@@H]2C)cc1	none (no result: Wnt bcat act, AHR activator, GAA850 FXN act, MITF act)

Screens deposited in PubChem BioAssay by several laboratories.
